In PubChem BioAssay (NCATS):
Inconclusive results are not listed. Active and inactive are the calls of the source. Unless noted, calls come from the whole dose curve; as a rule, active = well fitted curve in the direction sought with a large enough effect; inconclusive = small, poorly fitted or top-dose-only effect, or another doubt; inactive = no such curve, though single readings can be large; an effect the other way counts as inactive or inconclusive.

Tests used:
[1] = molecular target: Lysosomal acid glucosylceramidase (Homo sapiens) (UniProt P04062); assay: Glucocerebrosidase-p2 (AID 348; in the data active = potency below about 10 µM; note: potency is the fitted concentration of half-maximal effect); conditions: purified GBA, blue fluorogenic substrate, 40 min
Chain of Lysosomal acid glucosylceramidase (Homo sapiens) (P04062 whole entry, looked up): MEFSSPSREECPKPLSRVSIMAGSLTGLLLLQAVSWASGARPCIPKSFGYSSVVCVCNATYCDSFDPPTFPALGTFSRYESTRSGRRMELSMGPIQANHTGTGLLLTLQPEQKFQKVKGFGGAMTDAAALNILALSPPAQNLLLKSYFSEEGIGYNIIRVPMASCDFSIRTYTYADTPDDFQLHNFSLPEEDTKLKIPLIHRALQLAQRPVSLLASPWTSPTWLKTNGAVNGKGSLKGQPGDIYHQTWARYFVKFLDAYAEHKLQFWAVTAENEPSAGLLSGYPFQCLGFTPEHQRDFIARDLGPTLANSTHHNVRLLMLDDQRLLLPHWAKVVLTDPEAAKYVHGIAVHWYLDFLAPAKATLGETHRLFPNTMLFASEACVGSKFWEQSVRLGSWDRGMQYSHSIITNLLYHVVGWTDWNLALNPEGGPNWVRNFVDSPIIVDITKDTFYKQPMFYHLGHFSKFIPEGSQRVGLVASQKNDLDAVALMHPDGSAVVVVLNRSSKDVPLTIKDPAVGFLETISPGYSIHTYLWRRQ
Summary of the method: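 Normal human glucocerebrosidase (0.2 nM) with blue fluorogenic substrate (80 uM final) in citrate/phosphate pH 5.9 with 10mM sodium taurocholate, 0.01% tween-20; 40 min RT, NaOH/glycine stop; fluorescence Ex 365/Em 440; AC50 from a titration from 0.6 nM upwards.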

[2] = AP1 Signaling Pathway (AID 357; active = well fitted curve in either direction with a large enough effect, not every such curve was filed as active;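 note: ME-180 reporter cells stimulated with EGF at its EC50 level; % is set by controls: 0 for no effect and ±100 for the full control effect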); conditions: ME-180 AP-1-bla reporter, EGF-induced, beta-lactamase ratio, 5 h; at 7.69 µM (top of the series) unless noted
Summary of the method: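 Modulation of EGF-driven AP-1 transcription was assessed with a beta-lactamase reporter in ME-180 cells. Compound and EC50 EGF were co-incubated 5 hours at 37 °C before 2.5-hour CCF4 loading at room temperature and dual-emission reading.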

[3] = molecular target: Cytochrome P450 1A2 (Homo sapiens) (UniProt P05177); assay: p450-cyp1a2 (AID 410; calls by dose curve; note: potency is the fitted concentration of half-maximal effect;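 for activity change, negative = inhibition: -100% = full effect of reference inhibitor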); conditions: recombinant CYP1A2, luciferin-ME demethylation, luminescence; series mostly up to 57 µM
Chain of Cytochrome P450 1A2 (Homo sapiens) (P05177 whole entry, looked up): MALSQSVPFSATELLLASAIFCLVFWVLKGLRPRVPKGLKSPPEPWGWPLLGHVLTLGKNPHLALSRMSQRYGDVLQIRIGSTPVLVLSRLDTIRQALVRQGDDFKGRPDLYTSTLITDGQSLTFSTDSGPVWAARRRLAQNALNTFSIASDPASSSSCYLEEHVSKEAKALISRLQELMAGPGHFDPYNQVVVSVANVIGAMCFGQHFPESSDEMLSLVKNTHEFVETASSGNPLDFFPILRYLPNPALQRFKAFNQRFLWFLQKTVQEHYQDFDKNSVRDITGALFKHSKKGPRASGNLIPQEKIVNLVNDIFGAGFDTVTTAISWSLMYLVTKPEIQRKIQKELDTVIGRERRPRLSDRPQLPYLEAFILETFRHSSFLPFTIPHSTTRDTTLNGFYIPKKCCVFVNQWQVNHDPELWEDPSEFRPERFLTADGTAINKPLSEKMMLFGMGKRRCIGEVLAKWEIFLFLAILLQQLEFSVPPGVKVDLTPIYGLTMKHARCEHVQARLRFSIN
Summary of the method: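 20nM CYP1A2, 100uM Luciferin-ME (=Km), 100mM KPO4; cpd 10 min RT; +NADPH regen, 60 min RT; stop/detect 20 min; luminescence. Normalized to furafylline 57 uM = full inhibition.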

[4] = NFAT Signaling Pathway (AID 444; active = well fitted curve in either direction with a large enough effect, not every such curve was filed as active;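 note: carbachol stimulus at about its EC50 of 1 µM final; % is set by controls: 0 for no effect and ±100 for the full control effect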); conditions: Jurkat NFAT-bla M1, carbachol, beta-lactamase ratio, 5 h; at 7.69 µM (top of the series) unless noted
Summary of the method: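 Jurkat cells carrying an NFAT-driven β-lactamase reporter and co-transfected muscarinic M1 receptor were treated with compound plus carbachol (1 uM final, an EC50 level) for 5 h at 37 °C. CCF4 loading followed for 1 h at RT; 460/530 nm ratio gave %activity.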

[5] = Stat Signaling Pathway (AID 446; active = well fitted curve in either direction with a large enough effect, not every such curve was filed as active;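 note: ME-180 cervical cancer cells given 40 pM IL-6 alongside compound; SIE-controlled beta-lactamase reporter measured as 460/530 nm FRET emission ratio; % is set by controls: 0 for no effect and ±100 for the full control effect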); conditions: ME-180 (cervical carcinoma) SIE beta-lactamase reporter, IL-6 stimulated, 5 h; at 7.69 µM (top of the series) unless noted
Summary of the method: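 Emission at 460 and 530 nm (excitation 405 nm) reports SIE-controlled beta-lactamase in ME-180 cells. Cells received compound with 40 pM IL-6 for 5 hrs at 37 C; data scaled between 300 pM IL-6 and 125 nM JAK-inhibitor controls.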

[6] = molecular target: Glucocorticoid receptor (Homo sapiens) (UniProt P04150); assay: GR-GFP Redistribution (AID 450;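 active = compounds whose dose series gives a full or clear partial fitted curve of increased nuclear translocation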; note: potency is the fitted concentration of half-maximal effect); conditions: U2OS GR-GFP nuclear translocation, laser cytometry, 2 h
Chain of Glucocorticoid receptor (Homo sapiens) (P04150 whole entry, looked up, the tested form may be a part): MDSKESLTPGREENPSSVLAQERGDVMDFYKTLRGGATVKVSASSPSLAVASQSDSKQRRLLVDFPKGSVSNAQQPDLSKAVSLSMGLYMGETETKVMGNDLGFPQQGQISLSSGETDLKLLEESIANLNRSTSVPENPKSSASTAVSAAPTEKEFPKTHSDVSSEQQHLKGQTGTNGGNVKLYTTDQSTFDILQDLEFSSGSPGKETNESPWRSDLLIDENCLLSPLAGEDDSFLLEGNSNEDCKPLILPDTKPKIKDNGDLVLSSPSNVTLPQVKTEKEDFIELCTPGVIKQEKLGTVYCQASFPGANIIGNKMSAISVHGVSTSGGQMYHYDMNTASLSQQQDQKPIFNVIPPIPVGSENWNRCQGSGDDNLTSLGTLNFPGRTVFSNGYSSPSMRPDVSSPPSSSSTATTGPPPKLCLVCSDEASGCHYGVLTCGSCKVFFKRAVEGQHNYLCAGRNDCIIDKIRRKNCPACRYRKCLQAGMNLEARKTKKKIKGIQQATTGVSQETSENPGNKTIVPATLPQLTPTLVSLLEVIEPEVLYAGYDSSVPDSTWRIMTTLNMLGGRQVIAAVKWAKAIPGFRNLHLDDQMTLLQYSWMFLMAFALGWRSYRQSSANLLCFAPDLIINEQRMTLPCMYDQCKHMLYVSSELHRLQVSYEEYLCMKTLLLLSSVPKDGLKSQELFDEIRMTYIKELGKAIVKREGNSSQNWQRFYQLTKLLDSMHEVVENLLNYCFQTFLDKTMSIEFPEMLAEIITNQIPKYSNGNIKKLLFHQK

[7] = molecular target: Glucocorticoid receptor (Homo sapiens) (UniProt P04150); assay: GR-EFC Redistribution (AID 451; calls by dose curve; note: potency is the fitted concentration of half-maximal effect); conditions: CHO-K1 GR-EFC translocation, beta-gal luminescence, 2 h
Summary of the method: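 CHO-K1 cells stably expressing nuclear-localized β-gal enzyme acceptor and GR fused C-terminally to the enzyme donor fragment; ligand-driven nuclear translocation restores β-gal by complementation. Compounds titrated up to 46 uM final, 2 h at 37 °C; luminescence read.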

[8] = molecular target: Mitogen-activated protein kinase 10 (Mus musculus) (UniProt Q61831); assay: JNK3 AlphaScreen Assay (AID 530; active = well fitted curve in either direction with a large enough effect, not every such curve was filed as active;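 note: kinase came from lysate of stimulated human HepG2 cells; signal reports phosphorylation of biotinylated GST-cJun 1-79 at Ser73 with 10 µM ATP; % is set by controls: 0 for no effect and ±100 for the full control effect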); conditions: JNK3 lysate, c-Jun phosphorylation; series mostly up to 57.1 µM
Summary of the method: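 Biotinylated GST-cJun(1-79) served as substrate for JNK3 in HepG2 lysates stimulated with IL-1beta and TNF-alpha. ATP was 10 uM final, pH 7.6. Ser73 phosphorylation was quantified by AlphaScreen (680 nm excitation).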

[9] = molecular target: 3',5'-cyclic-AMP phosphodiesterase 4B (Homo sapiens) (UniProt Q07343); assay: qHTS Assay for Inhibitors of PDE-IV (AID 607; active = well fitted activation curve with a large enough effect in the main read-out, with a control signal flat, not every such curve was filed as active; note: % of control where 0% means no effect); conditions: HEK293 ACTOne CNG channel cells, membrane potential fluorescence; series mostly up to 22.9 µM
Chain of 3',5'-cyclic-AMP phosphodiesterase 4B (Homo sapiens) (Q07343 whole entry, looked up): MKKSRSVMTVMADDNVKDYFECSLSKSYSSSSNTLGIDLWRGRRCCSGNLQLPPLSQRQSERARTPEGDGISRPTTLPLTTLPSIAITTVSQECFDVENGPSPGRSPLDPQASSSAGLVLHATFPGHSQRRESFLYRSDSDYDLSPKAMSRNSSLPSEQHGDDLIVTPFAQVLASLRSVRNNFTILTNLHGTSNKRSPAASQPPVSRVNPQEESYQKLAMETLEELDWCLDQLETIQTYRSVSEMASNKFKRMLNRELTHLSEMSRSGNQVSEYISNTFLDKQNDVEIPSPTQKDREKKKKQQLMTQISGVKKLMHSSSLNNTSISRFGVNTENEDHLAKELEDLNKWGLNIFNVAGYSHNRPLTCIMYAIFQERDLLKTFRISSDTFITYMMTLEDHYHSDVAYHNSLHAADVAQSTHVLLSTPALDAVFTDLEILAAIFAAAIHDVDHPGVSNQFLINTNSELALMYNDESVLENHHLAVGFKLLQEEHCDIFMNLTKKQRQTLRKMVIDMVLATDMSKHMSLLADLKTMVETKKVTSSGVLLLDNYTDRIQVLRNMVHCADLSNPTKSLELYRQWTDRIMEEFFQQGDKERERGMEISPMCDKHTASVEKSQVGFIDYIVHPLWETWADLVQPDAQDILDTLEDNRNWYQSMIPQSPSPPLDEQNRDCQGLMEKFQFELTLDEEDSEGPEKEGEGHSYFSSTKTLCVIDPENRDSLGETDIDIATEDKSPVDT
Summary of the method: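 The readout is membrane depolarisation from a cAMP-sensing CNG channel, detected with a potential dye at ex 535/em 590. Cells were HEK293-derived (endogenous PDE-IV) at 1000 cells/well, titrated up to 22.9 uM final.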

[10] = qHTS Assay for Lipid Storage Modulators (AID 1519; calls by dose curve); conditions: Drosophila S3 cells, BODIPY lipid droplet/cell ratio, laser cytometry, cells loaded with oleic acid; for activity change, negative = inhibition: at 57.5 µM (top of the series)
Summary of the method: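 Cells seeded at 5,000 per well were treated with compounds over a concentration series and loaded with oleic acid (400 uM, as added). Lipid droplet fluorescence (488 nm excitation, 500-530 nm channel) was read by laser-scanning cytometry and normalized to 20 uM Triacsin C.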

[11] = Primary qHTS for small molecule stabilizers of the endoplasmic reticulum resident proteome: Secreted ER Calcium Modulated Protein (SERCaMP) assay (AID 1508630); conditions: SH-SY5Y GLuc-SERCaMP (Gaussia luciferase released on ER calcium loss) secretion, thapsigargin, luminescence; series mostly up to 38.4 µM; note: % is set by controls: 0 for no effect and ±100 for the full control effect
Summary of the method: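 The SH-SY5Y reporter protocol was run at 3 concentrations up to 38.3 uM (primary) or 11 concentrations (follow-up): 16 h compound, 100 nM thapsigargin for 4 h, then extracellular luciferase luminescence.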

[12] = molecular target: Cytochrome P450 3A4 (Homo sapiens) (UniProt P08684); assay: qHTS Assay for Activators of Cytochrome P450 3A4 (AID 885); conditions: recombinant CYP3A4, Luciferin-PPXE luminescence, 60 min; series mostly up to 57.1 µM; note: nearly all actives have a fitted effect of over 65% in size
Chain of Cytochrome P450 3A4 (Homo sapiens) (P08684 whole entry, looked up): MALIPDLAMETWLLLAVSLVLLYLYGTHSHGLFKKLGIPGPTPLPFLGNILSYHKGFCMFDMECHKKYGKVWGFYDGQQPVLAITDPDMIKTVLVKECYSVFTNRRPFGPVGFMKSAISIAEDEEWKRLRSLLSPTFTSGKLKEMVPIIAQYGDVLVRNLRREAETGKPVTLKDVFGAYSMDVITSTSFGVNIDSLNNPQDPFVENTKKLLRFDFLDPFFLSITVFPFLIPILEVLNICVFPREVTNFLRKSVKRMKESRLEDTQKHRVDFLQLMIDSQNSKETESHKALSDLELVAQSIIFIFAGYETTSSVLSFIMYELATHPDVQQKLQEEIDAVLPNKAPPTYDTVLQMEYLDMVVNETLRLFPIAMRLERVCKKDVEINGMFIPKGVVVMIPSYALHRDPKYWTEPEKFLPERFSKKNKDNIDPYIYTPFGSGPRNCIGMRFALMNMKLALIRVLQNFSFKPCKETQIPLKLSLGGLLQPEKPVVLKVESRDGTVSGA
Summary of the method: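 Activators are scored by enhanced luminescence from CYP3A4 conversion of luciferin-PPXE (25uM, equal to KM) to luciferin, after 60 min at RT with an NADPH-regenerating system.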

[13] = Confirmation and Secondary Assay for Modulators of Hemoglobin Beta Chain Splicing at IVS2 654 locus (AID 910); conditions: HeLa EGFP-654 splicing reporter, GFP fluorescence, 48 h; series mostly up to 38.3 µM;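 note: per-well total GFP intensity by laser scanning cytometry after 2-day treatment; % of control where 0% means no effect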
Summary of the method: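 HeLa cells stably carrying EGFP interrupted by mutant beta-globin IVS2-654 intron (CMV-driven) were treated with compound for 2 days at 37C; corrected splicing was scored as total peak GFP intensity per well (488 nm excitation, 500-520 nm emission).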

[14] = Confirmation and Secondary Assay for Modulators of Hemoglobin Beta Chain Splicing at IVS2 705 locus (AID 930); conditions: HeLa EGFP-705 splicing reporter, GFP fluorescence, 48 h; series mostly up to 38.3 µM;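 note: HeLa cells stably expressing the EGFP-705 splicing reporter; % of control where 0% means no effect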
Summary of the method: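 Restored EGFP fluorescence after 2-day compound exposure reports splicing correction in IVS2-705 EGFP reporter HeLa cells; positive control was 500 nM splice-blocking PNA oligo. Signal measured as well total peak GFP intensity (488 nm excitation).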

[15] = molecular target: Ubiquitin carboxyl-terminal hydrolase 1 (Homo sapiens) (UniProt O94782); assay: Inhibitors of USP1/UAF1: Pilot qHTS (AID 504865); conditions: purified USP1/UAF1, Ub-rhodamine cleavage fluorescence; series mostly up to 54.9 µM; note: nearly all actives have a fitted effect of over 35% in size; note: potency is the fitted concentration of half-maximal effect
Chain of Ubiquitin carboxyl-terminal hydrolase 1 (Homo sapiens) (O94782 whole entry, looked up): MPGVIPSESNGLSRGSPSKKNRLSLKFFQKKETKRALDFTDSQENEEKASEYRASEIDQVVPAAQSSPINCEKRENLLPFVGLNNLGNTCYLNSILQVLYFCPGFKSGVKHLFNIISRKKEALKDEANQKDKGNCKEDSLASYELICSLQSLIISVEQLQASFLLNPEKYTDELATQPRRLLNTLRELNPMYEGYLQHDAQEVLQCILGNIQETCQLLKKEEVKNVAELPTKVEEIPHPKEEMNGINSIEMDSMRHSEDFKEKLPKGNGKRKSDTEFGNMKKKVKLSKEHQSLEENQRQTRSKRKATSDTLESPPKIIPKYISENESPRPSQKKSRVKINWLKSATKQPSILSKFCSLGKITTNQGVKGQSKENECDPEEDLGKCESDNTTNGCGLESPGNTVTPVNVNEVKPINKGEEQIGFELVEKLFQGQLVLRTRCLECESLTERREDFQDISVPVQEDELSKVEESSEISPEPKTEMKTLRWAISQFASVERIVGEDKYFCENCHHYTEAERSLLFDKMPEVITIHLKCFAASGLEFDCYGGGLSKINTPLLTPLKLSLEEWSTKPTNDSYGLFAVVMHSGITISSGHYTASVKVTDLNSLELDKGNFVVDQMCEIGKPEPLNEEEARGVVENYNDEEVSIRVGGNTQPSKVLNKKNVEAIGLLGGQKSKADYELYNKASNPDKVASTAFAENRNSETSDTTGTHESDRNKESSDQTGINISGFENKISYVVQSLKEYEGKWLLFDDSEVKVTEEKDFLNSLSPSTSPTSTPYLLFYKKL
Summary of the method: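 Enzyme-free wells gave the negative control, while test wells held 1nM USP1/UAF1 preincubated with compound for 15 min at room temperature. Ub-Rho at 150nM final started the reaction, and fluorescence at 480/540 nm was recorded kinetically.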

[16] = molecular target: Cytochrome P450 2C9 (Homo sapiens) (UniProt P11712); assay: qHTS Assay for Inhibitors and Substrates of Cytochrome P450 2C9 (AID 883); conditions: recombinant CYP2C9, luciferin-H luminescence, 60 min; series mostly up to 57.1 µM; note: nearly all actives have a fitted effect of over 60% in size; note: potency is the fitted concentration of half-maximal effect
Chain of Cytochrome P450 2C9 (Homo sapiens) (P11712 whole entry, looked up): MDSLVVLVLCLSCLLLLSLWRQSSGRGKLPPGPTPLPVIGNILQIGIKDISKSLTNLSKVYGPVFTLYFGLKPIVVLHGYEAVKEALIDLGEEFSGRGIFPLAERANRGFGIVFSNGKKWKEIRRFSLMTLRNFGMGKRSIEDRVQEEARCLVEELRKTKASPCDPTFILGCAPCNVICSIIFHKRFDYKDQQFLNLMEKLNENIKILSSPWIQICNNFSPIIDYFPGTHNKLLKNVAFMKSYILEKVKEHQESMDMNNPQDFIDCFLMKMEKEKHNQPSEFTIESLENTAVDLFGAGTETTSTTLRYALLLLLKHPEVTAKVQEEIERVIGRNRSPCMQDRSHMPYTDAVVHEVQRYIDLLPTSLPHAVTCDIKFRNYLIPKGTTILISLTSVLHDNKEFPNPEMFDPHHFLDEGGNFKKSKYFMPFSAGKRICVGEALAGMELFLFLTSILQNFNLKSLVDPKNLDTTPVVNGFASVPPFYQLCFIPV
Summary of the method: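 Human CYP2C9 (10nM) hydroxylated Luciferin-H (100uM, at its KM) to luciferin in 25mM KPO4. Compound was preincubated 10 min at 37C, then NADPH regeneration started a 60 min reaction at 37C. Luminescence was read after detection reagent, normalized to 57uM sulphaphenazole.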

[17] = molecular target: Cytochrome P450 2C19 (Homo sapiens) (UniProt P33261); assay: qHTS Assay for Inhibitors and Substrates of Cytochrome P450 2C19 (AID 899); conditions: recombinant CYP2C19, luciferin-H EGE luminescence; series mostly up to 57.1 µM; note: potency is the fitted concentration of half-maximal effect; nearly all actives have a fitted effect of over 60% in size
Chain of Cytochrome P450 2C19 (Homo sapiens) (P33261 whole entry, looked up): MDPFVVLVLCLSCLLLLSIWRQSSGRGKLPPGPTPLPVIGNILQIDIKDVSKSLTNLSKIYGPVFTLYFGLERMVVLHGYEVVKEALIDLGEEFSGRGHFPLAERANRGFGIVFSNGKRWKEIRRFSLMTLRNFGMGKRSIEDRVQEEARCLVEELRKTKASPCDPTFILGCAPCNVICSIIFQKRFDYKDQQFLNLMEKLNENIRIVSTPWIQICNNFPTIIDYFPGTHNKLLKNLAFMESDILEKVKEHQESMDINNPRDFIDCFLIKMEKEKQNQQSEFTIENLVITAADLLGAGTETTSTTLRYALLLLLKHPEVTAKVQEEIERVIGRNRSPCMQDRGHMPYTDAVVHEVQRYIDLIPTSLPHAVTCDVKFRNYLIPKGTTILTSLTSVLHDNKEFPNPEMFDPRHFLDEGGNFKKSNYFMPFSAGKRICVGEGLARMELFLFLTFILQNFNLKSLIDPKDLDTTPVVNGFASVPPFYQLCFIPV
Summary of the method: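 Human CYP2C19 (5nM) with Luciferin-H EGE at 10uM (its KM) in 50mM KPO4 was preincubated with compound for 10 min at 37C. NADPH regeneration started a 60 min 37C reaction. Luciferin was read by luminescence, normalized to 57uM ketoconazole.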

[18] = molecular target: Cytochrome P450 3A4 (Homo sapiens) (UniProt P08684); assay: qHTS Assay for Inhibitors and Substrates of Cytochrome P450 3A4 (AID 884); conditions: recombinant CYP3A4, Luciferin-PPXE luminescence; series mostly up to 57.1 µM; note: potency is the fitted concentration of half-maximal effect; nearly all actives have a fitted effect of over 50% in size
Summary of the method: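 Luminescent readout of luciferin produced by CYP3A4 (20 nM) dealkylation of Luciferin-PPXE, 25 uM (its KM). NADPH-driven reaction ran 60 min at RT after 10 min compound preincubation; data scaled to 57 uM ketoconazole as 100% inhibition.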

[19] = measured here: cell count channel max response
[20] = measured here: lipid channel max response

Cn1c(=O)cnc2cnc(Oc3ccccc3)nc21
25.3%: max response [10, 20]
18.8%: max response [10, 19]
inactive: Potency [1] > 11.4 µM | activity change, negative = inhibition [2] 5.77% | activity change, negative = inhibition [4] 4.94% | activity, negative = inhibition [5] -3.04% | Potency [6] > 9.22 µM | Potency [7] > 46 µM | outcome [8] | Potency [9] | activity change, negative = inhibition [10] 3.92% | Potency [11]
active: Potency [3] 10 µM

CN(C)c1nc(-c2ccoc2)nc2ccccc12
inactive: Potency [1] > 11.4 µM | activity change, negative = inhibition [2] -8.03% | activity change, negative = inhibition [4] -9.32% | activity, negative = inhibition [5] 6.57% | Potency [6] > 46 µM | Potency [7] > 46 µM | outcome [8] | Potency [12] | outcome [13] | outcome [14] | activity change, negative = inhibition [10] 8.68% | Potency [11]
active: Potency [3] 0.501 µM | Potency [15] 56.2 µM
8.73%: max response [10, 19]
18.5%: max response [10, 20]

COc1ccc2[nH]cc(CCNc3ncncc3-c3ccc(N(C)C)cc3)c2c1
inactive: Potency [1] > 11.4 µM | activity change, negative = inhibition [2] -27.6% | activity change, negative = inhibition [4] 4.01% | activity, negative = inhibition [5] -7.73% | Potency [6] > 46 µM | Potency [7] > 46 µM | Potency [12] | outcome [13] | outcome [14] | activity change, negative = inhibition [10] 5.88% | Potency [15] | Potency [11]
active: Potency [3] 0.251 µM | Potency [16] 0.501 µM | Potency [17] 1.58 µM
5.01%: max response [10, 19]
11%: max response [10, 20]

COc1ccccc1CNc1ccnc(-c2ccoc2)n1
-15.1%: max response [10, 19]
2.83%: max response [10, 20]
inactive: Potency [1] > 11.4 µM | activity change, negative = inhibition [2] -2.58% | activity change, negative = inhibition [4] -21% | activity, negative = inhibition [5] -4.66% | Potency [6] > 46 µM | Potency [7] > 46 µM | outcome [8] | Potency [12] | outcome [13] | outcome [14] | activity change, negative = inhibition [10] 8.47% | Potency [11]
active: Potency [3] 1.58 µM | Potency [18] 2.51 µM | Potency [17] 7.94 µM | Potency [15] 50.1 µM

COCCNc1cc(-c2ccccc2CN(C)C)ncn1
21.8%: max response [10, 19]
inactive: Potency [1] > 11.4 µM | activity change, negative = inhibition [2] 1.28% | Potency [3] | activity change, negative = inhibition [4] -0.403% | activity, negative = inhibition [5] 13.5% | Potency [6] > 46 µM | Potency [7] > 46 µM | outcome [8] | activity change, negative = inhibition [16] 49.4% [at 2.29 µM] | outcome [13] | outcome [14] | activity change, negative = inhibition [10] 4.45% | Potency [15] | Potency [11]
24.8%: max response [10, 20]

c1csc(CNc2ncncc2-c2ccc3c(c2)OCO3)c1
0.346%: max response [10, 19]
active: Potency [3] 0.2 µM | Potency [16] 0.316 µM | Potency [17] 0.794 µM
inactive: Potency [1] > 11.4 µM | activity change, negative = inhibition [2] -9.82% | activity change, negative = inhibition [4] -6.2% | activity, negative = inhibition [5] 6.16% | Potency [6] > 46 µM | Potency [7] > 46 µM | outcome [8] | outcome [13] | outcome [14] | activity change, negative = inhibition [10] 6.61% | Potency [15] | Potency [11]
8.95%: max response [10, 20]
